Results published in PubChem BioAssay (NCI).
Compounds without any hit were thinned out: in the full panel of roughly 79,000, 15% have a hit. The source made the active and inactive calls. Rule as the data show it: active = growth inhibition above about 70%; inactive = the rest.

Tests used:
[1] = NCI Yeast Anticancer Drug Screen. Data for the rad52 strain (AID 147);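 also: 0% = growth of vehicle-treated control cultures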; details: S. cerevisiae rad52 mutant growth inhibition, active compounds read high
Outline: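 The repair-mutant yeast strain was incubated with compounds, then growth was read and inhibition derived relative to vehicle.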

[2] = NCI Yeast Anticancer Drug Screen. Data for the wt1 strain (AID 149);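 also: 0% = growth of vehicle-treated wt1 cultures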; details: S. cerevisiae wt1 strain (SPY 50644) growth inhibition, active compounds read high
Outline: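 Compounds are added to wt1 yeast cultures. Growth is then measured. Inhibition is expressed relative to vehicle-treated controls.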

[3] = NCI Yeast Anticancer Drug Screen. Data for the rad50EPP+ strain (AID 151);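 also: 0% = growth of vehicle-treated control cultures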; details: S. cerevisiae rad50 mutant strain, active compounds read high
Outline: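 Vehicle-normalised growth inhibition; rad50EPP+ yeast strain, altered in DNA damage repair, compound-treated.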

[4] = NCI Yeast Anticancer Drug Screen. Data for the mgt1 strain (AID 153); details: S. cerevisiae mgt1 mutant growth inhibition, active compounds read high
Outline: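 Vehicle-normalized growth inhibition is determined in mgt1 yeast, a strain selected for a defined alteration in DNA repair or cell cycle control.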

[5] = NCI Yeast Anticancer Drug Screen. Data for the rad50 strain (AID 155);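 also: 0% = growth of vehicle-only cultures of the same strain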; details: S. cerevisiae rad50 strain growth inhibition, active compounds read high
Outline: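 Inhibition values express reduced yeast growth in compound-treated cultures relative to vehicle-treated controls.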

[6] = NCI Yeast Anticancer Drug Screen. Data for the mec2-1 strain (AID 157); details: S. cerevisiae mec2-1 strain, active compounds read high
Outline: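 Mutant yeast (mec2-1) grown with compound; growth inhibition relative to vehicle control reported.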

[7] = NCI Yeast Anticancer Drug Screen. Data for the rad14 strain (AID 159);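 also: 0% = growth of vehicle-treated control cultures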; details: S. cerevisiae rad14 strain growth inhibition, active compounds read high
Outline: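 A mutant yeast strain defective in DNA damage repair is treated with compound; inhibition of its growth is scored against untreated, vehicle-exposed cultures.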

[8] = NCI Yeast Anticancer Drug Screen. Data for the sgs1 mgt1 strain (AID 161);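 also: 0% = growth of cultures given vehicle only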; details: S. cerevisiae sgs1 mgt1 strain, active compounds read high
Outline: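 Compounds are added to genetically altered yeast, and growth is compared with cultures given vehicle alone to give percent inhibition.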

[9] = NCI Yeast Anticancer Drug Screen. Data for the CLN2oe strain (AID 163);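 also: 0% = growth of vehicle-only control cultures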; details: S. cerevisiae CLN2oe strain, active compounds read high
Outline: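 Compounds are applied to yeast harbouring a defined cell-cycle control change; reduced growth compared with vehicle-treated controls gives the value.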

[10] = NCI Yeast Anticancer Drug Screen. Data for the cln2 rad14 strain (AID 165);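 also: 0% = growth equal to vehicle treated cultures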; details: S. cerevisiae cln2 rad14 strain, active compounds read high
Outline: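 Readout is yeast growth inhibition versus vehicle-treated controls, using a strain with cln2 and rad14 alterations exposed to compound.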

[11] = NCI Yeast Anticancer Drug Screen. Data for the bub3 strain (AID 167); details: S. cerevisiae bub3 mutant strain, active compounds read high
Outline: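 Steps: expose the mutant yeast strain to compound; grow alongside vehicle-treated cultures; measure growth; express inhibition against the vehicle cultures.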

[12] = NCI Yeast Anticancer Drug Screen. Data for the wt2 strain (AID 169);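 also: 0% = growth of vehicle-treated yeast cultures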; details: S. cerevisiae wt2 strain growth inhibition, active compounds read high
Outline: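 Against vehicle-treated controls, the growth of yeast exposed to each compound was compared, and the inhibition was recorded.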

[13] = NCI Yeast Anticancer Drug Screen. Data for the mlh1 strain (AID 171);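 also: 0% = growth of vehicle-treated control cultures of the same strain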; details: S. cerevisiae mlh1 strain growth inhibition, active compounds read high
Outline: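 Measured: yeast growth. Reference: vehicle-treated controls. Organism: strain with a defined alteration affecting DNA damage repair or cell cycle control, treated with compound.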

[14] = NCI Yeast Anticancer Drug Screen. Data for the sgs1 strain (AID 173);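 also: 0% = growth of vehicle-only control cultures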; details: S. cerevisiae sgs1 mutant, active compounds read high
Outline: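 Each compound was added to cultures of the altered yeast strain. Growth was recorded, and inhibition was derived by comparison with vehicle controls.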

[15] = NCI Yeast Anticancer Drug Screen. Data for the mlh1 rad18 strain (AID 175); details: S. cerevisiae mlh1 rad18 strain growth inhibition, active compounds read high
Outline: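 Genetically defined yeast (DNA repair-deficient) exposed to compounds; growth inhibition determined relative to vehicle.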

[16] = NCI Yeast Anticancer Drug Screen. Data for the rad18 strain (AID 177); details: S. cerevisiae rad18 mutant growth inhibition, active compounds read high
Outline: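 Vehicle-treated cultures served as the baseline for scoring compound-induced growth inhibition in DNA-repair-mutant yeast.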

[17] = at 5.0 µM (retest, dose inferred, filed as 0.5)
[18] = at 50.0 µM (retest, dose inferred, filed as 5.0)

Measured: growth inhibition

O=C(Nc1ccc(Cl)cc1)c1cc2cc(N=Nc3ccccc3Cl)ccc2oc1=O
active: [1]; at 33.0 µM 89% | [1]; at 100.0 µM 92% | [2]; at 33.0 µM 72% | [2]; at 100.0 µM 93% | [3]; at 3.7 µM 75% | [3]; at 11.0 µM 89% | [3]; at 33.0 µM 90% | [3]; at 100.0 µM 86% | [4]; at 33.0 µM 92% | [4]; at 100.0 µM 95% | [5]; at 33.0 µM 84% | [5]; at 50.0 µM 88.8% | [5]; at 100.0 µM 90% | [6]; at 33.0 µM 94% | [6]; at 50.0 µM 88.5% | [6]; at 100.0 µM 95% | [7]; at 33.0 µM 95% | [7]; at 100.0 µM 94% | [8]; at 50.0 µM 84.8% | [9]; at 33.0 µM 89% | [9]; at 100.0 µM 92% | [10]; at 50.0 µM 82.8% | [11]; at 33.0 µM 93% | [11]; at 50.0 µM 86.2% | [11]; at 100.0 µM 93% | [12]; at 33.0 µM 91% | [12]; at 100.0 µM 94% | [13]; at 33.0 µM 95% | [13]; at 100.0 µM 95% | [14]; at 11.0 µM 70% | [14]; at 33.0 µM 93% | [14]; at 100.0 µM 92% | [15]; at 50.0 µM 85.4% | [16]; at 33.0 µM 92% | [16]; at 100.0 µM 91%
inactive: [1]; at 1.2 µM 8% | [1]; at 3.7 µM 25% | [1]; at 11.0 µM 58% | [2]; at 1.2 µM 3% | [2]; at 3.7 µM 8% | [2]; at 11.0 µM 26% | [3]; at 1.2 µM 39% | [4]; at 1.2 µM 3% | [4]; at 3.7 µM 11% | [4]; at 11.0 µM 48% | [5]; at 1.2 µM 4% | [5]; at 3.7 µM 13% | [5]; [17] 54% | [5]; at 11.0 µM 38% | [5]; [18] 54% | [6]; at 1.2 µM 3% | [6]; at 3.7 µM 10% | [6]; [17] 7% | [6]; at 11.0 µM 40% | [6]; [18] 7% | [7]; at 1.2 µM 4% | [7]; at 3.7 µM 5% | [7]; at 11.0 µM 62% | [8]; [17] 25% | [8]; [18] 25% | [9]; at 1.2 µM 3% | [9]; at 3.7 µM 13% | [9]; at 11.0 µM 40% | [10]; [17] 12% | [10]; [18] 12% | [11]; at 1.2 µM -14% | [11]; at 3.7 µM -19% | [11]; [17] 13% | [11]; at 11.0 µM 26% | [11]; [18] 13% | [12]; at 1.2 µM 5% | [12]; at 3.7 µM 15% | [12]; at 11.0 µM 57% | [13]; at 1.2 µM 1% | [13]; at 3.7 µM 7% | [13]; at 11.0 µM 38% | [14]; at 1.2 µM 11% | [14]; at 3.7 µM 24% | [15]; [17] 23% | [15]; [18] 23% | [16]; at 1.2 µM 4% | [16]; at 3.7 µM 24% | [16]; at 11.0 µM 68%

Cc1c2c(nc3ccccc13)C(=O)c1cccnc1C2=O
active: [1]; at 33.0 µM 75% | [1]; at 100.0 µM 94% | [2]; at 100.0 µM 81% | [3]; at 100.0 µM 92% | [4]; at 100.0 µM 78% | [5]; at 33.0 µM 78% | [5]; [18] 90% | [5]; at 50.0 µM 77.8% | [5]; at 100.0 µM 94% | [6]; [18] 90% | [6]; at 100.0 µM 83% | [7]; at 100.0 µM 81% | [8]; [18] 78% | [8]; at 50.0 µM 79.2% | [9]; at 100.0 µM 78% | [10]; [18] 72% | [11]; [18] 83% | [11]; at 50.0 µM 75.7% | [11]; at 100.0 µM 83% | [12]; at 100.0 µM 73% | [13]; at 100.0 µM 84% | [14]; at 100.0 µM 81% | [16]; at 100.0 µM 90%
inactive: [1]; at 1.2 µM -10% | [1]; at 3.7 µM 0% | [1]; at 11.0 µM 9% | [2]; at 1.2 µM 2% | [2]; at 3.7 µM 9% | [2]; at 11.0 µM 6% | [2]; at 33.0 µM 17% | [3]; at 1.2 µM -6% | [3]; at 3.7 µM -11% | [3]; at 11.0 µM -2% | [3]; at 33.0 µM 45% | [4]; at 1.2 µM 1% | [4]; at 3.7 µM -1% | [4]; at 11.0 µM -10% | [4]; at 33.0 µM 13% | [5]; at 1.2 µM 9% | [5]; at 3.7 µM 15% | [5]; [17] 57% | [5]; at 11.0 µM 21% | [6]; at 1.2 µM -18% | [6]; at 3.7 µM -10% | [6]; [17] -4% | [6]; at 11.0 µM -13% | [6]; at 33.0 µM 7% | [6]; at 50.0 µM 66.8% | [7]; at 1.2 µM 3% | [7]; at 3.7 µM 3% | [7]; at 11.0 µM 4% | [7]; at 33.0 µM 23% | [8]; [17] 1% | [9]; at 1.2 µM -8% | [9]; at 3.7 µM 1% | [9]; at 11.0 µM 3% | [9]; at 33.0 µM 11% | [10]; [17] -1% | [10]; at 50.0 µM 64% | [11]; at 1.2 µM 5% | [11]; at 3.7 µM 7% | [11]; [17] 12% | [11]; at 11.0 µM -13% | [11]; at 33.0 µM 4% | [12]; at 1.2 µM 3% | [12]; at 3.7 µM -3% | [12]; at 11.0 µM 17% | [12]; at 33.0 µM 20% | [13]; at 1.2 µM 22% | [13]; at 3.7 µM 15% | [13]; at 11.0 µM 20% | [13]; at 33.0 µM 17% | [14]; at 1.2 µM -9% | [14]; at 3.7 µM -11% | [14]; at 11.0 µM -9% | [14]; at 33.0 µM 11% | [16]; at 1.2 µM -11% | [16]; at 3.7 µM -5% | [16]; at 11.0 µM 0% | [16]; at 33.0 µM 23%
